Test results published in the supplement of paper PMC10849652.
Targets with a hit are over-represented here; the source holds about 7,900 in all. About 0.6% of all pairs of compound and target were hits.

Tests used:
Test in all cases: log2 fold change, soluble protein after heating vs DMSO (PISA); higher = thermal stabilisation; K562 cells, 10 uM, 30 min; active = over 0.2 and 3.5 SD of the protein, either way, in both replicates (recomputed)
[1] = compound: CS(=O)(=O)c1ccc(-c2cnc(N)c(C(=O)Nc3ccccc3)n2)cc1
Summary of the method: (§1)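 K562 cells at 2×10^6 cells/mL were exposed to 10 μM compound for 30 min, then aliquots were heated for 3 min across 48°C-58°C, pooled, and extracted in PBS containing 0.5% NP-40 at 4°C. The supernatant after 21,000xg for 90 min was taken as soluble protein and measured by TMTpro 16plex LC-MS/MS with channel sums equalised. Thermal stability is reported relative to control samples, with values from duplicates. Fold changes are given on a log2 scale.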

[2] = compound: C[C@@H](Oc1cc(-c2cnn(C3CCNCC3)c2)cnc1N)c1c(Cl)ccc(F)c1Cl [crizotinib]
Summary of the method: as §1

[3] = compound: C[C@@H]1COCCN1C2=NC(=NC(=C2)C3(CC3)S(=O)(=O)C)C4=C5C=CNC5=CC=C4
Summary of the method: as §1

[4] = compound: C[C@H](C1=CC=C(C=C1)C(=O)NC2=C3C=CNC3=NC=C2)N
Summary of the method: as §1

[5] = compound: C[C@H](Nc1ncnc2nc[nH]c12)c1cc2cccc(Cl)c2c(=O)n1-c1ccccc1 [duvelisib]
Summary of the method: as §1

[6] = compound: Cc1cc(Nc2cc(CN3CCOCC3)c3nc(C)c(Cc4ccc(Cl)cc4F)n3n2)n[nH]1 [gandotinib]
Summary of the method: as §1

[7] = compound: Cc1cc(Nc2cc(N3CCN(C)CC3)nc(Sc3ccc(NC(=O)C4CC4)cc3)n2)n[nH]1 [tozasertib]
Summary of the method: as §1

[8] = compound: Cc1cc(SCc2sc(-c3ccc(C(F)(F)F)cc3)nc2C)ccc1OCC(=O)O
Summary of the method: as §1

[9] = compound: Cc1ccc(-n2nc(C(C)(C)C)cc2NC(=O)Nc2ccc(OCCN3CCOCC3)c3ccccc23)cc1 [doramapimod]
Summary of the method: as §1

[10] = compound: Cc1ccc(C(=O)N(CCCN)[C@@H](c2nc3cc(Cl)ccc3c(=O)n2Cc2ccccc2)C(C)C)cc1 [ispinesib]
Summary of the method: as §1

[11] = compound: Cc1ccc(NC(=O)c2ccc(CN3CC[C@H](N(C)C)C3)c(C(F)(F)F)c2)cc1Nc1nccc(-c2cncnc2)n1 [bafetinib]
Summary of the method: as §1

[12] = compound: Cc1cccc(CC(=O)N2CCc3c2ccc(-c2cn(C)c4ncnc(N)c24)c3F)n1
Summary of the method: as §1

[13] = compound: Cc1cn(-c2cc(NC(=O)c3ccc(C)c(Nc4nccc(-c5cccnc5)n4)c3)cc(C(F)(F)F)c2)cn1 [nilotinib]
Summary of the method: as §1

[14] = compound: Cc1nc(Nc2n[nH]c3c2CN(C(=O)N[C@H](CN(C)C)c2ccccc2)C3(C)C)c2sccc2n1
Summary of the method: as §1

[15] = compound: Cc1nc(Nc2ncc(C(=O)Nc3c(C)cccc3Cl)s2)cc(N2CCN(CCO)CC2)n1 [dasatinib]
Summary of the method: as §1

[16] = compound: Cc1ncc(-c2ccnc(Nc3ccc(S(C)(=O)=O)cc3)n2)n1C(C)C
Summary of the method: as §1

[17] = compound: Cn1cc(-c2ccc3c(c2)CCN3C(=O)Cc2cccc(C(F)(F)F)c2)c2c(N)ncnc21
Summary of the method: as §1

[18] = compound: Cn1cc(-c2ccc3nnc(C(F)(F)c4ccc5ncccc5c4)n3n2)cn1
Summary of the method: as §1

[19] = compound: Cn1cncc1[C@@](N)(c1ccc(Cl)cc1)c1ccc2c(c1)c(-c1cccc(Cl)c1)cc(=O)n2C [tipifarnib]
Summary of the method: as §1

[20] = compound: FC(F)(F)c1ccc(/C=C/c2nc(COc3ccc(CCCCn4ccnn4)cc3)co2)cc1 [mubritinib]
Summary of the method: as §1

Measured: log2 fold change

TMEM214 (UniProt Q6NUQ4)
Chain of UniProt Q6NUQ4 (Q6NUQ4 whole entry, looked up): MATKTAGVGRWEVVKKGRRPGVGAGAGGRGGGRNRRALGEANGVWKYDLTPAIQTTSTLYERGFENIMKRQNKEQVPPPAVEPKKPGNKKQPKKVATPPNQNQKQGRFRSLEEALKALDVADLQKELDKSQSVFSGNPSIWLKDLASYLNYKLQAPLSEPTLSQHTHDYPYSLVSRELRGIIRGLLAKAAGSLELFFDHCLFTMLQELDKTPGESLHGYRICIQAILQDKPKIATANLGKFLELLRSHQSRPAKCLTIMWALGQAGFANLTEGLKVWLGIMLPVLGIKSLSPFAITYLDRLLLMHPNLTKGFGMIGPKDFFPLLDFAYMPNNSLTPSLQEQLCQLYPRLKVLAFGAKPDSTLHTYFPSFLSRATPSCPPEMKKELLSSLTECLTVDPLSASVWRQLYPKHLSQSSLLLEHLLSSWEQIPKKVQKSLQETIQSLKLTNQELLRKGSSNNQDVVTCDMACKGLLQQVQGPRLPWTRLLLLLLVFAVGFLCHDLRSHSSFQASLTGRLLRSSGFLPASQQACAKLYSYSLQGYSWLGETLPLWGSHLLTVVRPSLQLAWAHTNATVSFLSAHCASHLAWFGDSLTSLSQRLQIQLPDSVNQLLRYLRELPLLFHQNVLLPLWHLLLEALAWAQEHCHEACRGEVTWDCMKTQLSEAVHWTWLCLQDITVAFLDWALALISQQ
inactive: [1] -0.018 | [2] 0.123 | [3] -0.043 | [4] 0.067 | [5] 0.011 | [6] -0.079 | [7] 0.028 | [8] 0.048 | [9] -0.013 | [10] 0.072 | [11] 0.017 | [12] 0.029 | [13] -0.117 | [14] -0.02 | [15] -0.071 | [16] 0.023 | [17] -0.022 | [18] -0.041 | [19] -0.047 | [20] 0.005

TNNC2 (UniProt P02585)
Chain of UniProt P02585 (P02585 whole entry, looked up): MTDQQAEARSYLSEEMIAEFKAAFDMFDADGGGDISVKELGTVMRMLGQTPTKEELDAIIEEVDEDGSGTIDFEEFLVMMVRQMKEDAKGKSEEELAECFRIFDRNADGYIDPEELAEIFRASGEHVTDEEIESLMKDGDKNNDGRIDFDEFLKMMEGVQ
active: [7] -1.1
inactive: [1] -0.004 | [2] 0.06 | [3] 0.04 | [4] -0.005 | [5] 0.072 | [6] 0.078 | [8] -0.059 | [9] -0.014 | [10] 0.022 | [11] -0.057 | [12] -0.058 | [13] 0.057 | [14] 0.024 | [15] 0.022 | [16] -0.015 | [17] 0.049 | [18] 0.032 | [19] 0.015 | [20] 0.001

UBA1 (UniProt P22314)
Chain of UniProt P22314 (P22314 whole entry, looked up): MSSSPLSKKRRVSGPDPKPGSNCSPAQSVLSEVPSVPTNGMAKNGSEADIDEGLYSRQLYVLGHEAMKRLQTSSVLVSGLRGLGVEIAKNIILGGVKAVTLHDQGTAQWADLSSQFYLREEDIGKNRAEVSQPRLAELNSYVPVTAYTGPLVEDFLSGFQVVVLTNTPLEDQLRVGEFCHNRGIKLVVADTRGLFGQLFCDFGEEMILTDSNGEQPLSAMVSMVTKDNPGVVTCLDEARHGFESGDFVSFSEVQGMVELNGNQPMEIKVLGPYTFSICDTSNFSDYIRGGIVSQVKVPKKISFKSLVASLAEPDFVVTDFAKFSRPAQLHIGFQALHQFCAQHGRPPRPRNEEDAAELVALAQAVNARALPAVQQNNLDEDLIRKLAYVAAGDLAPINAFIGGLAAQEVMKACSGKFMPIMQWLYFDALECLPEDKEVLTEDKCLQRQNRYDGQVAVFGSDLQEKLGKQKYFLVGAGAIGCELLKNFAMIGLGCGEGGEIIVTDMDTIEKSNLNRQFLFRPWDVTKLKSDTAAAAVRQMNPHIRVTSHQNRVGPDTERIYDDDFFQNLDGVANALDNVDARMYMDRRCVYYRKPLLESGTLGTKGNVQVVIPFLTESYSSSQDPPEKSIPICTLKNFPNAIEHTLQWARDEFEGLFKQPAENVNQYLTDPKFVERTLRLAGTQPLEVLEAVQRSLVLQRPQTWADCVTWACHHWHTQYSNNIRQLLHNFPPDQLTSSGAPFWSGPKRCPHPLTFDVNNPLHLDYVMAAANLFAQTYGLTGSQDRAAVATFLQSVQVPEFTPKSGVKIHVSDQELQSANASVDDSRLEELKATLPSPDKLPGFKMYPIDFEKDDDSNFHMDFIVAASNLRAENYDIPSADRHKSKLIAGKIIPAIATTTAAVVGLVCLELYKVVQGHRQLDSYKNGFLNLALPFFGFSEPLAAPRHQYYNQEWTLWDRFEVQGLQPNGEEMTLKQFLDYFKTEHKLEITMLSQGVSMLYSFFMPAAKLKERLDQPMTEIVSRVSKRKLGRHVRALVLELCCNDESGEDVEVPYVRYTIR
inactive: [1] 0.127 | [2] -0.338 | [3] 0.091 | [4] 0.017 | [5] -0.014 | [6] -0.068 | [7] 0.066 | [8] 0.148 | [9] -0.031 | [10] -0.11 | [11] 0.034 | [12] 0.187 | [13] -0.089 | [14] -0.062 | [15] -0.216 | [16] 0.062 | [17] 0.027 | [18] 0.121 | [19] -0.235
active: [20] 0.395

TOE1 (UniProt Q96GM8)
inactive: [1] 0.013 | [2] 0 | [3] -0.221 | [4] 0.211 | [5] -0.01 | [6] 0.219 | [7] 0.041 | [8] 0.066 | [9] 0.065 | [10] -0.021 | [11] 0.301 | [12] 0.033 | [13] 0.152 | [14] 0.178 | [15] 0.097 | [16] 0.017 | [17] -0.113 | [18] -0.072 | [19] -0.036 | [20] 0.111

VARS2, A0A0G2JL52
active: [10] -0.244
inactive: [1] 0.004 | [2] 0 | [3] 0.06 | [4] 0.018 | [5] 0.012 | [6] -0.061 | [7] -0.034 | [8] 0.025 | [9] 0.048 | [11] -0.051 | [12] 0 | [13] -0.043 | [14] 0.012 | [15] 0.009 | [16] 0.003 | [17] 0.037 | [18] -0.021 | [19] -0.01 | [20] -0.049

WBP4 (UniProt O75554)
Chain of UniProt O75554 (O75554 whole entry, looked up): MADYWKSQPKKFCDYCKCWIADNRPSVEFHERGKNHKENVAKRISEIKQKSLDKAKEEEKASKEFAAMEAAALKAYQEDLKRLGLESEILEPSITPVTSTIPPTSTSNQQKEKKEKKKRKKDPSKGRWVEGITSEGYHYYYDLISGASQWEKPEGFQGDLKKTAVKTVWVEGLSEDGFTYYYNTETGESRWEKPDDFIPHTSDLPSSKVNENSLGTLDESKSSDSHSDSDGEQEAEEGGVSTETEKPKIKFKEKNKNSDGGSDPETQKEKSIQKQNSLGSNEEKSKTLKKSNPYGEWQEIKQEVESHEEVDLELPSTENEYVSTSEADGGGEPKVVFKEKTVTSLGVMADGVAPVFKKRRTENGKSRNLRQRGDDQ
inactive: [1] -0.032 | [2] 0.059 | [3] 0.004 | [4] -0.015 | [5] 0.011 | [6] -0.022 | [7] -0.016 | [8] 0.01 | [9] 0.018 | [10] -0.044 | [11] -0.043 | [12] 0.14 | [13] 0.001 | [14] -0.006 | [15] 0.014 | [16] -0.023 | [17] 0.037 | [18] 0.047 | [19] 0.023 | [20] 0.06

VPS52 (UniProt Q8N1B4)
Chain of UniProt Q8N1B4 (Q8N1B4 whole entry, looked up): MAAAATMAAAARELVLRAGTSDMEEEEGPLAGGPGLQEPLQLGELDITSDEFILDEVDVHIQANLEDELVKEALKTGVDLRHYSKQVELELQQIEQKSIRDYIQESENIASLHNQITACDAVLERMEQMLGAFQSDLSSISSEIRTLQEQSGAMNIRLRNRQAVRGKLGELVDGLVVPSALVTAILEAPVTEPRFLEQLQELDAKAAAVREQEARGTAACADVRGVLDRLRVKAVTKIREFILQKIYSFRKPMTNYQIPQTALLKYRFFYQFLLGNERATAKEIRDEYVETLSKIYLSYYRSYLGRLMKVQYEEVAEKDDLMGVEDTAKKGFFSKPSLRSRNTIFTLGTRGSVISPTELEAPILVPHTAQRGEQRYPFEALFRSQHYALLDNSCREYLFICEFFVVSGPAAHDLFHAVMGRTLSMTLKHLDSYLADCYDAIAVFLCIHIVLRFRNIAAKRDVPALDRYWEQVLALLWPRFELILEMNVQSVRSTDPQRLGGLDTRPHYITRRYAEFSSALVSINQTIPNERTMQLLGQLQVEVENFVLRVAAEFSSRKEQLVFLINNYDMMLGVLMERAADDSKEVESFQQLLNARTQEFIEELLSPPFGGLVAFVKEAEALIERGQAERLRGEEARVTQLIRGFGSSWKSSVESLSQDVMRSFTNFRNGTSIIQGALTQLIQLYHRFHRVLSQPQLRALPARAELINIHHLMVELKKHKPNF
inactive: [1] -0.001 | [2] -0.102 | [3] -0.031 | [4] 0.058 | [5] 0.033 | [6] -0.122 | [7] 0.022 | [8] -0.013 | [9] 0.008 | [10] -0.068 | [11] -0.005 | [12] -0.031 | [13] -0.085 | [14] -0.086 | [15] -0.071 | [16] 0.091 | [17] 0.001 | [18] -0.016 | [19] -0.089 | [20] 0

UBE2S (UniProt Q16763)
Chain of UniProt Q16763 (Q16763 whole entry, looked up): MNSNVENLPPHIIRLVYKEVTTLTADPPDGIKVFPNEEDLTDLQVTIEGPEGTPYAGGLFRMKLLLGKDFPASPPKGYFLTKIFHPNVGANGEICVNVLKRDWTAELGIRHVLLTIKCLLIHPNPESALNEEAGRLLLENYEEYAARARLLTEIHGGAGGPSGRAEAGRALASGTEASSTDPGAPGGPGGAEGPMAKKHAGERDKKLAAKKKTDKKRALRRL
inactive: [1] 0.014 | [2] 0.079 | [3] 0.003 | [4] -0.067 | [5] 0.042 | [6] -0.015 | [7] 0.025 | [8] 0.002 | [9] 0.024 | [10] 0.1 | [11] -0.025 | [12] -0.08 | [13] -0.008 | [14] -0.017 | [15] 0.001 | [16] 0.04 | [17] -0.002 | [18] -0.037 | [19] -0.072 | [20] 0.002
